From PubChem BioAssay AID1159580 (chemical genetic matrix, 2015)
Values joined by “and” are separate entries in the source; they are usually repeats but may differ in a detail not shown here. Identical values can stand only once. Among all 5,500 compounds or so, about 2,000 (36%) were called active. Not shown: some 18% with an inconclusive outcome. Cut-off read from the data, not from the text of the source: active = normalized growth mostly below about 0.91 (no sharp cut-off); inconclusive = no clear call, values can overlap the other calls; inactive = mostly above about 0.92. The list shows a part of the results.

Test: chemical genetic growth profiling, strain panel (AID 1159580);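 note: tested at 20 µM; growth read once vehicle control cultures reached saturation at 30 °C; 1 = growth at the plate median or of vehicle wells; lower values mean less growth of the strain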
Details: S. cerevisiae deletion strains, growth OD

Measured: normalized growth

CC(=O)OC1CCC2(C)C(=CC=C3C2CCC2(C)C3CCC2C(C)/C=C/C(C)C(C)C)C1(C)C (configuration not stated)
inactive: locus YAL021C, strain ccr4, active compounds read low 0.994 | locus YAL026C, strain drs2, active compounds read low 1.02 | locus YAL030W, strain snc1, active compounds read low 1.02 | locus YBL061C, strain skt5, active compounds read low 1.02 | locus YBR009C, strain hhf1, active compounds read low 1.01 | locus YBR021W, strain FUR4, active compounds read low 1.02 | locus YBR023C, strain chs3, active compounds read low 1.03 | locus YBR171W, strain sec66, active compounds read low 1.04 | locus YBR229C, strain ROT2, active compounds read low 1.01 | locus YBR231C, strain swc5, active compounds read low 1.04 | locus YBR279W, strain paf1, active compounds read low 1.02 | locus YCL011C, strain gbp2, active compounds read low 1.03 | locus YCL016C, strain dcc1, active compounds read low 1.01 | locus YCL029C, strain bik1, active compounds read low 1.01 | locus YCL069W, strain vba3, active compounds read low 1.02 | locus YCR088W, strain abp1, active compounds read low 1.03 | locus YDL005C, strain med2, active compounds read low 1.04 | locus YDL035C, strain GPR1, active compounds read low 1.03 | locus YDL040C, strain nat1, active compounds read low 1.02 | locus YDL074C, strain BRE1, active compounds read low 1.06 | locus YDL101C, strain DUN1, active compounds read low 1.02 | locus YDL185W, strain tfp1, active compounds read low 0.993 | locus YDL192W, strain arf1, active compounds read low 1 | locus YDR001C, strain nth1, active compounds read low 1.03 | locus YDR069C, strain doa4, active compounds read low 1.02 | locus YDR101C, strain arx1, active compounds read low 0.974 | locus YDR137W, strain rgp1, active compounds read low 1.03 | locus YDR159W, strain sac3, active compounds read low 1.04 | locus YDR162C, strain NBP2, active compounds read low 0.995 | locus YDR195W, strain ref2 1.05 | locus YDR297W, strain sur2, active compounds read low 1.02 | locus YDR318W, strain mcm21, active compounds read low 1 | locus YDR334W, strain swr1, active compounds read low 1.03 | locus YDR335W, strain msn5, active compounds read low 1.02 | locus YDR388W, active compounds read low 1.02 | locus YDR392W, strain spt3, active compounds read low 0.992 | locus YDR502C, strain sam2, active compounds read low 0.989 | locus YEL003W, strain gim4, active compounds read low 1.03 | locus YEL037C, strain rad23, active compounds read low 1.02 | locus YEL061C, strain CIN8 (second series), active compounds read low 1.04 | locus YEL061C, strain CIN8, active compounds read low 1.01 | locus YER015W, strain faa2, active compounds read low 1.03 | locus YER016W, strain bim1, active compounds read low 1.02 | locus YER110C, active compounds read low 1.01 | locus YER111C, strain swi4, active compounds read low 1.02 | locus YER155C, strain BEM2 (second series), active compounds read low 1.05 | locus YER155C, strain BEM2, active compounds read low 0.998 | locus YER167W, strain BCK2, active compounds read low 1.04 | locus YFR010W, strain ubp6, active compounds read low 1.04 | locus YGL078C, strain dbp3, active compounds read low 0.987 | locus YGL086W, strain mad1, active compounds read low 0.994 | locus YGL167C, strain pmr1, active compounds read low 1.02 | locus YGL173C, strain kem1, active compounds read low 1.03 | locus YGL227W, strain vid30, active compounds read low 1.03 | locus YGL240W, strain doc1, active compounds read low 1 | locus YGL248W, strain PDE1, active compounds read low 1.01 | locus YGL253W, strain hxk2, active compounds read low 1.03 | locus YGR078C, strain PAC10, active compounds read low 1.04 | locus YGR135W, strain pre9, active compounds read low 0.996 | locus YGR252W, strain gcn5, active compounds read low 1.03 | locus YHR013C, strain ard1, active compounds read low 1.03 | locus YHR027C, strain rpn1, active compounds read low 1.04 | locus YHR030C, strain SLT2, active compounds read low 1.01 and 0.996 | locus YHR079C, strain IRE1 (second series), active compounds read low 0.998 | locus YHR079C, strain IRE1, active compounds read low 1.03 | locus YHR094C, strain hxt1, active compounds read low 0.991 | locus YHR129C, strain ARP1, active compounds read low 1.03 | locus YHR142W, strain chs7, active compounds read low 1.05 | locus YHR200W, strain rpn10, active compounds read low 0.986 | locus YIL066C, strain RNR3, active compounds read low 1.03 | locus YIL073C, strain SPO22, active compounds read low 1.03 | locus YIL125W, strain kgd1, active compounds read low 1 | locus YIR030C, strain dcg1, active compounds read low 1 | locus YJL092W, strain hpr5, active compounds read low 1.03 | locus YJL095W, strain BCK1 (second series), active compounds read low 1.02 | locus YJL095W, strain BCK1, active compounds read low 1.03 and 0.996 | locus YJL115W, strain asf1, active compounds read low 1.03 | locus YJL129C, strain trk1, active compounds read low 1.05 | locus YJL134W, strain LCB3, active compounds read low 1.01 | locus YJL154C, strain vps35, active compounds read low 1.03 | locus YJL164C, strain tpk1, active compounds read low 1.01 | locus YJL166W, strain qcr8, active compounds read low 1.02 | locus YJL168C, strain set2, active compounds read low 1 | locus YJL187C, strain SWE1 (second series), active compounds read low 1.03 | locus YJL187C, strain SWE1, active compounds read low 1.04 | locus YJR043C, strain POL32, active compounds read low 1.03 | locus YJR066W, strain TOR1, active compounds read low 0.936 | locus YKL009W, strain mrt4, active compounds read low 1.01 | locus YKL068W, active compounds read low 1.01 | locus YKL085W, strain MDH1 (second series), active compounds read low 1 | locus YKL085W, strain MDH1, active compounds read low 1 | locus YKL160W, strain elf1, active compounds read low 0.997 | locus YKR001C, strain vps1, active compounds read low 0.988 | locus YKR026C, strain gcn3, active compounds read low 1.03 | locus YKR091W, strain srl3, active compounds read low 1.03 | locus YLL001W, strain dnm1, active compounds read low 1.01 | locus YLL026W, active compounds read low 1.02 | locus YLL041C, strain sdh2, active compounds read low 1.02 | locus YLR027C, strain aat2, active compounds read low 1 | locus YLR039C, strain RIC1, active compounds read low 1.04 | locus YLR058C, strain SHM2, active compounds read low 1.01 | locus YLR102C, strain apc9, active compounds read low 0.988 | locus YLR113W, strain HOG1, active compounds read low 0.995 | locus YLR221C, strain rsa3, active compounds read low 1.02 | locus YLR258W, strain gsy2, active compounds read low 1 | locus YLR262C, strain YPT6 (second series), active compounds read low 1.01 | locus YLR262C, strain YPT6, active compounds read low 1.07 | locus YLR268W, strain sec22, active compounds read low 0.998 | locus YLR320W, strain mms22, active compounds read low 1.03 | locus YLR330W, strain CHS5, active compounds read low 1.02 | locus YLR342W, strain FKS1 (second series), active compounds read low 1.12 | locus YLR342W, strain FKS1, active compounds read low 1.02 | locus YLR357W, strain rsc2, active compounds read low 1.06 | locus YLR370C, strain arc18, active compounds read low 1.06 | locus YLR371W, strain rom2, active compounds read low 1.01 | locus YLR384C, strain iki3, active compounds read low 1.03 | locus YLR418C, strain cdc73, active compounds read low 1.02 | locus YML016C, strain PPZ1, active compounds read low 1 | locus YML032C, strain rad52, active compounds read low 1 | locus YML120C, strain ndi1, active compounds read low 1.02 | locus YML124C, strain tub3, active compounds read low 0.987 | locus YMR058W, strain fet3, active compounds read low 1.05 | locus YMR078C, strain ctf18, active compounds read low 0.998 | locus YMR125W, strain sto1, active compounds read low 1.03 | locus YMR129W, active compounds read low 1.03 | locus YMR205C, strain PFK2, active compounds read low 1.02 | locus YMR223W, strain ubp8, active compounds read low 1 | locus YMR231W, strain pep5, active compounds read low 1.02 | locus YMR263W, strain SAP30, active compounds read low 1.03 | locus YMR307W, strain GAS1, active compounds read low 1 | locus YNL067W, strain RPL9B, active compounds read low 1.04 | locus YNL071W, strain lat1, active compounds read low 1.03 | locus YNL183C, strain NPR1, active compounds read low 0.965 | locus YNL209W, strain ssb2, active compounds read low 1.01 | locus YNL233W, strain BNI4, active compounds read low 1.03 | locus YNL248C, strain rpa49, active compounds read low 0.965 | locus YNL250W, strain rad50, active compounds read low 0.99 | locus YNL271C, strain bni1, active compounds read low 1 | locus YNL298W, strain CLA4, active compounds read low 0.979 | locus YNL307C, strain MCK1, active compounds read low 1.02 | locus YNL322C, strain KRE1 (second series), active compounds read low 1.02 | locus YNL322C, strain KRE1, active compounds read low 1.02 | locus YNR049C, strain mso1, active compounds read low 1.02 | locus YNR052C, strain pop2, active compounds read low 1.01 | locus YOL012C, strain htz1 1.7 | locus YOL147C, strain pex11, active compounds read low 1 | locus YOR001W, strain rrp6, active compounds read low 1.04 | locus YOR061W, strain CKA2, active compounds read low 1 | locus YOR069W, strain VPS5, active compounds read low 1.01 | locus YOR070C, strain gyp1, active compounds read low 1.02 | locus YOR080W, strain dia2, active compounds read low 1.02 | locus YOR083W, strain WHI5, active compounds read low 0.998 | locus YOR106W, strain vam3, active compounds read low 1.02 | locus YOR136W, strain idh2, active compounds read low 0.987 | locus YOR144C, strain elg1, active compounds read low 0.988 | locus YOR184W, strain ser1, active compounds read low 0.983 | locus YOR231W, strain MKK1, active compounds read low 1.04 | locus YOR265W, strain rbl2, active compounds read low 1.01 | locus YOR270C, strain vph1, active compounds read low 1.03 | locus YOR290C, strain snf2, active compounds read low 0.993 | locus YOR316C, strain cot1, active compounds read low 0.989 | locus YPL051W, strain arl3, active compounds read low 1.02 | locus YPL055C, strain LGE1, active compounds read low 1.07 | locus YPL078C, strain atp4, active compounds read low 0.999 | locus YPL106C, strain sse1, active compounds read low 1.05 | locus YPL240C, strain hsp82, active compounds read low 1.03 | locus YPL256C, strain CLN2, active compounds read low 1.04 | locus YPR119W, strain clb2, active compounds read low 1 | locus YPR141C, strain kar3, active compounds read low 0.982 | locus YPR163C, strain tif3, active compounds read low 0.978 | locus YPR167C, strain met16, active compounds read low 1.01 | strain wtn01, active compounds read low 0.984
